High-throughput results (PubChem)
CYP2C19 inhib = human CYP2C19 inhibition | CYP2C19 Supersomes, luciferin-H EGE luminescence, 30 min | inhibition, % at 5 µM | 96,000 compounds, 21% hits | P33261;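 active = CYP2C19 inhibition above a set limit at 5 µM in the primary screen, cut at about 50% in these data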;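 note: plate controls were negative control wells for no effect and 2.5 mM tranylcypromine positive control for full effect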
CYP2C9 inh = inhibitors of human CYP2C9. inhibition, % at 5 µM. 96,000 compounds, 20% hits. CYP2C9 Supersomes, luciferin-H conversion, luminescence;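 active = blocking of liver enzyme CYP2C9 beyond about 50% at 5 µM, limit read from the data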
CYP2C19 activ = increases human CYP2C19 enzyme activity; P33261; recombinant CYP2C19, luciferin-H EGE luminescence; stronger effect = higher value; 0 = fully inhibited enzyme, 1 = untreated enzyme; activation factor at 5 µM; 96,000 tested, under 10 active; AID 1025;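 active = activation factor of at least 2 at 5 µM in the primary screen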;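 note: 0 = wells with 2.5 mM tranylcypromine and 1 = vehicle-only wells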
CYP2C9 act = activators of human CYP2C9; recombinant CYP2C9, luciferin-H conversion, luminescence; stronger effect = higher value; factor 1 = untreated enzyme, 0 = blocked; activation factor at 5 µM; 96,000 compounds, 1.4% hits; AID 1024; P11712;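 active = activation factor of 2 or more for CYP2C9 at a 5 µM dose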;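 note: 0 = sulfaphenazole-blocked wells and 1 = vehicle-only wells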
Mac1 fbg enh = CD11b/CD18-fibrinogen binding enhancement; AID 1499; activation, % at 10 µM; K562 CD11b/CD18 adhesion to fibrinogen, ATPlite luminescence; P05107+P11215; 93,000 compounds, 0.07% hits;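 active = 10 µM primary screen giving 50% or more activity, confirmed by 40% or more on retest at that dose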
CD11b adhes inh = CD11b/CD18-fibrinogen binding inhibition; P05107+P11215; K562 CD11b/CD18 adhesion to fibrinogen, ATPlite luminescence; Mn2+ added to activate the integrin; inhibition, % at 10 µM; 93,000 compounds, 0.54% hits;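 active = primary inhibition of 50% or more at 10 µM, then 40% or more on retest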
* = called active by the depositor; nt = not tested or not shown. Only some compounds are listed: those with a hit (about 28% of all), similar ones and a draw of the others.

SMILES	CYP2C19 inhib	CYP2C9 inh	CYP2C19 activ	CYP2C9 act	Mac1 fbg enh	CD11b adhes inh
O=C(CN1C(=O)c2cccc3cccc(c23)C1=O)N1CCN(Cc2ccc3c(c2)OCO3)CC1	32	55*	0.7	0.5	1	-11
CC(=O)Nc1cc(NC(C)=O)cc(C(=O)NC(C)(C)C)c1	1	10	1	0.9	4	-4
Cc1ccc(Nc2cnn(C34CC5CC(CC(CC(=O)O)(C5)C3)C4)c(=O)c2Cl)cc1	-13	-2	1.1	1	-1	12
CN(C)CCCNc1cn[nH]c(=O)c1Cl	-4	5	1	0.9	-3	-1
O=C(Nc1ccc2c(c1)OCO2)c1cccc(Cl)c1	70*	22	0.3	0.8	-3	-2
O=C(COc1ccccc1-c1ccccc1)NCc1cccc(Cl)c1	nt	nt	nt	nt	0	44
O=C(Nc1nc2ccc(S(=O)(=O)N3CCCC3)cc2s1)C1CCCCC1	4	64*	1	0.4	nt	nt
COc1cccc2c3c(c(=O)[nH]c12)CCC(C)(C)O3	45	30	0.6	0.7	-4	-9
COc1ccc(NC(=O)Nc2cc(C)ccc2OC)cc1	95*	39	0.1	0.6	-1	-40
Cc1ccc(C)c(N(C(=O)Cn2nnc(-c3cccs3)n2)C(C(=O)NC2CC2)c2ccc(C)o2)c1 (stereo not given)	48	22	0.5	0.8	3	0
COc1ccc(C(=O)N/N=C/c2ccc(OC(=O)c3cccs3)cc2)cc1	nt	nt	nt	nt	-3	5
O=[N+]([O-])c1cccc(NC(=S)NCCc2ccccc2)c1	nt	nt	nt	nt	-8	104*
Nn1cc(-c2ccccc2)nc1SCC(=O)NC1CCS(=O)(=O)C1 (stereo not given)	10	-1	0.9	1	-6	-9
O=[N+]([O-])c1ccccc1Sc1nccn1Cc1ccccc1	nt	nt	nt	nt	18	-3
CC(=O)Nc1cccc(-c2nnc(-c3ccccc3)o2)c1	34	-70	0.7	1.7	0	-18
CC1CCN(C(=O)C2CCN(S(=O)(=O)c3cccc4nonc34)CC2)CC1	43	7	0.6	0.9	nt	nt
Nc1nc2c(s1)CCc1c-2cnn1-c1ccccc1	53*	29	0.5	0.7	-4	12
O=C(Nc1ccccc1O)c1cc(S(=O)(=O)N2CCOCC2)ccc1Cl	21	23	0.8	0.8	nt	nt
CCn1ncc(Cl)c1C(=O)Nc1ccncc1	96*	93*	0	0.1	-2	10
O/C(=C\Sc1nnc(Cc2ccccc2)o1)c1ccc(Br)cc1	79*	93*	0.2	0.1	-4	0
COC1(OC)N=C(NC(=O)Nc2ccccc2)C2(C#N)C(c3ccccc3)C12C#N (stereo not given)	-4	5	1	0.9	4	-11
CC(C)OCCCNC(=O)NC12CC3CC(CC(C3)C1)C2	57*	7	0.4	0.9	-1	14
CC1(C)CC(=O)C(C=NCCN2CCN(C(=O)C34CC5CC(CC(C5)C3)C4)CC2)=C(O)C1	34	4	0.7	1	0	-17
Cc1onc(-c2ccccc2)c1C(=O)N1CCCc2ccccc21	69*	22	0.3	0.8	-3	-3
O=C(Nc1ccn(-c2ccccc2)n1)c1ccc(S(=O)(=O)N2CCCCCC2)cc1	53*	46	0.5	0.5	-4	72
SMILES	CYP2C19 inhib	CYP2C9 inh	CYP2C19 activ	CYP2C9 act	Mac1 fbg enh	CD11b adhes inh
Cc1ccc(Cl)cc1NC(=O)CC(O)(C(F)(F)F)C(F)(F)F	75*	37	0.3	0.6	-10	98*
O=C(Nc1ccc(O)cc1C(=O)O)c1ccc2c(c1)C(=O)N(Cc1ccco1)C2=O	-2	60*	1	0.4	14	-45
C/C=C/c1c(F)c(F)c(Oc2ccc(C(=O)O)cc2)c(F)c1F	1	81*	1	0.2	0	16
N#CC1=C(N)Oc2n[nH]c(-c3ccc(F)cc3)c2C1c1ccncc1 (stereo not given)	41	69*	0.6	0.3	-1	-2
O=c1c2cnn(-c3ccc(F)cc3)c2ncn1Cc1cccnc1	50*	18	0.5	0.8	-3	-5
Cc1ccc(C)c(-c2cc(C(=O)NCc3cccs3)c3ccccc3n2)c1	29	52*	0.7	0.5	2	1
O=C(O)CNc1nc(Cl)ccc1[N+](=O)[O-]	6	5	0.9	0.9	nt	nt
Cn1ncc(N=Cc2ccccc2)c1C(=O)Nc1cccc(Cl)c1	-15	56*	1.1	0.4	55	0
C=CCn1c(N)c(C(=O)N2CCOCC2)sc1=S	46	70*	0.5	0.3	-4	-3
CCn1c(CSc2nc3ccccc3s2)nc2ccccc21	98*	-27	0	1.3	-4	48
CC1CCCCC1NC(=O)COn1nnc2ccc(Cl)cc21 (stereo not given)	98*	-85	0	1.9	0	-15
CCOC(=O)C1CCN(C(=O)Cn2cc(C(=O)C3CC3)c3ccccc32)CC1	-16	-30	1.2	1.3	-4	-1
Cc1cc2nc(N)sc2cc1[N+](=O)[O-]	-3	1	1	1	-1	-8
CC(NC(=O)Nc1cccc([N+](=O)[O-])c1)(C(F)(F)F)C(F)(F)F	20	20	0.8	0.8	-10	26
CC1(C)CC(=O)c2cn3c(nc2C1)nc1ccccc13	5	-7	1	1.1	4	-14
O=C(CSc1nnc(-c2c[nH]c3ccccc23)o1)c1ccc(-c2ccccc2)cc1	nt	nt	nt	nt	71	4
COc1ccc(-c2oc3ncnc(NCCCN4CCOCC4)c3c2-c2ccc(OC)cc2)cc1	24	94*	0.8	0.1	17	-2
CC(=O)c1ccc(NS(=O)(=O)c2ccc(CC(C)C)cc2)cc1	67*	86*	0.3	0.1	-1	28
O=C(CN1CCN(c2ccccc2F)CC1)Nc1ccccc1F	88*	80*	0.1	0.2	4	-18
O=C(NC1=NCCS1)C1COc2ccccc2O1 (stereo not given)	8	23	0.9	0.8	nt	nt
CCOC(=O)c1cc(C(=O)OCC)c2cccc(C)n2c1=O	-4	6	1	0.9	6	0
Cc1ccc([N+](=O)[O-])cc1N/C=C/C(=O)c1ccco1	17	51*	0.8	0.5	1	-4
Cc1cc(NC(=O)COC(=O)[C@H](Cc2c[nH]c3ccccc23)NC(=O)c2ccc(F)cc2)no1	30	76*	0.7	0.2	0	14
CCCCOc1cccc(-c2nnc(NC(=O)CSc3ccc(C)cc3)s2)c1	nt	nt	nt	nt	50	-10
CC(Sc1nc2ccccc2s1)C(=O)Nc1nnc(C(C)C)s1 (stereo not given)	23	66*	0.8	0.3	0	17
Nn1c(SCc2cccc(C(F)(F)F)c2)nnc1-c1ccco1	94*	-61	0.1	1.6	-2	5
